Screens deposited in PubChem by National Center for Advancing Translational Sciences (NCATS).
A selection: hits, their analogues and other compounds. The true share with any hit is near 3.5%.
NS1 function inh – blocks influenza NS1 protein function; actives 0.4% (n = 270,000); Potency, µM (doses to about 46.1 µM), for the others: at the highest dose activity, positive = more growth; calls by dose curve; also: actives are rising curves; nearly all actives have a fitted effect of over 50% in size
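S. cerevisiae expressing influenza A NS1, grown in glucose, washed, then diluted 1:100 into pH 6.0 -URA galactose medium with 23 nl compound. Growth recovery read as OD600; NS1-free strain serves as control.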
Sm TGR block – inhibitors of Schistosoma mansoni thioredoxin glutathione reductase; AID 485364; Potency, µM (titrated, usually from 114 µM), without a hit: at the top dose activity change, negative = inhibition, actives largely listed as inhibitors; Q962Y6; purified TGR, DTNB reduction, TNB absorbance 405 nm; actives 3% (n = 360,000); also: % is scaled to controls: 0 for no effect and ±100 for the full control effect; nearly all actives have a fitted effect of over 60% in size
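Kinetic colorimetric format: TGR-catalysed, NADPH-driven DTNB reduction monitored via TNB absorbance. Enzyme dispensed at 20 nM; compound exposure 15 min at room temperature before reaction start.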
LmPK inh – blocks Leishmania mexicana pyruvate kinase activity; Q27686; purified LmPK, Kinase-Glo ATP luminescence, 1 h; Potency, µM (doses to about 57.5 µM), inactives show at the highest dose activity change, negative = inhibition, actives largely listed as inhibitors; actives 0.37% (n = 290,000); AID 1721; also: % is scaled to controls: 0 for no effect and ±100 for the full control effect
Target sequence (Q27686 whole entry, looked up): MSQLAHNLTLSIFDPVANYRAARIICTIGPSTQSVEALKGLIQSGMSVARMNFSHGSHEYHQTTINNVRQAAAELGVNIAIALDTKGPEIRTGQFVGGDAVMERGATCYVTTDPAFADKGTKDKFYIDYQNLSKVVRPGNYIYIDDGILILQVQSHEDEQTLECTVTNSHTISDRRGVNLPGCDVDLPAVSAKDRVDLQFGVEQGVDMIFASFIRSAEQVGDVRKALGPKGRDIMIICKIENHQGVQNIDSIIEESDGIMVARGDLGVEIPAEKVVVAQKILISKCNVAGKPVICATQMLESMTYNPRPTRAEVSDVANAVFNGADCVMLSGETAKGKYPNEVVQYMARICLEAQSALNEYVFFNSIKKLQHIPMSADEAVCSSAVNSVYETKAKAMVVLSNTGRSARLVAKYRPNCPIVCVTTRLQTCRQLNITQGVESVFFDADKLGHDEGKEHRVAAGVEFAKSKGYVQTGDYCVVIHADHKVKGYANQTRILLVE
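Purified LmPK (0.1 nM) converted ADP (0.1 mM) to ATP with PEP (0.5 mM) in imidazole buffer pH 7.2 with KCl and MgCl2, 1 h at room temperature. ATP was read by Kinase-Glo luminescence; data normalized to uninhibited and no-enzyme controls.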
RE007 growth inh – less growth of the S. pombe RE007 Vpr strain | S. pombe RE007 Vpr strain, BacTiter-Glo ATP luminescence, 24 h | Potency, µM (series often up to 92.2 µM), for inactives: top-dose activity change, negative = less growth, most hits filed as inhibitors | actives 0.21% (n = 360,000) | AID 651644; active = well fitted falling curve with a large enough effect; inconclusive = small, poorly fitted or top-dose-only effect; inactive = no such curve, though single readings can be large or run the other way; also: % is scaled to controls: 0 for no effect and ±100 for the full control effect; nearly all actives have a fitted effect of over 50% in size
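Fission yeast strain RE007, carrying one chromosomally integrated HIV-1 vpr copy, was seeded at OD 0.01 in PMG+AL medium with 23 nL pinned compound. After 24 h at 30 °C and 99% humidity, viability was read by BacTiter-Glo luminescence.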
Giardia FBPA inh – Giardia lamblia aldolase inhibition. purified Giardia FBPA. Potency, µM (series often up to 59.6 µM), inactives show top-dose activity, negative = inhibition, most hits filed as inhibitors. actives 0.71% (n = 290,000); also: % is scaled to controls: 0 for no effect and ±100 for the full control effect; nearly all actives have a fitted effect of over 55% in size
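Giardia FBPA (40 nM reagent) was preincubated 10 min at RT with compound (up to 57.5 uM final), then substrate plus GAPDH/TPI/NAD/arsenate coupling system with diaphorase/resazurin was added; resorufin fluorescence (525/598 nm) was read after 20 min.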
Tb PYK inh – inhibitors of Trypanosoma brucei pyruvate kinase; AID 624173; Potency, µM (titrated, usually from 76.8 µM), for the others: at the top dose activity, negative = inhibition, hits mostly inhibitors; actives 0.12% (n = 410,000); TbPYK enzyme, Kinase-Glo Plus ATP luminescence, 45 min; also: % is scaled to controls: 0 for no effect and ±100 for the full control effect; nearly all actives have a fitted effect of over 50% in size
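Assay buffer: 50 mM TEA pH 7.2, 100 mM KCl, 10 mM MgCl2, 0.05% BSA, 0.01% Tween-20. Pyruvate kinase from T. brucei plus substrate met compound, then ADP (130 uM final). Luminescence was read post 45 min RT.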
* marks the source's active call; other numbers are inactive results; ! = repeats disagree; [ ] = another dose, or the depositor's remark. Unless noted, calls follow the shape of the dose curve; as a rule, active = well fitted curve in the direction sought with a large enough effect; inconclusive = small, poorly fitted or top-dose-only effect, or another doubt; inactive = no such curve, though single readings can be large; an effect the other way counts as inactive or inconclusive. Potency is read from the fitted curve at half-maximal effect.

What do the screens show for `COc1ccc(C(=O)O)cc1NC(=S)NC(=O)c1ccc(-c2ccc(Cl)cc2)o1`?
Sm TGR block: 28µM*; LmPK inh: 0%; RE007 growth inh: 3%; Giardia FBPA inh: 4%; Tb PYK inh: 1%

Results for O=C(COC(=O)CCOc1ccccc1)NCc1ccco1 ?
NS1 function inh: -6%; Sm TGR block: 35µM*; LmPK inh: -1%; RE007 growth inh: 16%; Giardia FBPA inh: 1%; Tb PYK inh: -3%

How did C#CCNC(=O)C1=C[C@@H](C(C)(C)C)C[C@@H](OCc2ccc(CO)cc2)O1 do in these assays?
NS1 function inh: 1%; Sm TGR block: 35µM*; LmPK inh: 3%; RE007 growth inh: 4%; Giardia FBPA inh: -9%; Tb PYK inh: 4%

Results for CN(C)c1ccc(C2C=C(c3ccc(Cl)cc3OC(F)F)Nc3ncnn32)cc1 (stereo not given) ?
NS1 function inh: -54%; Sm TGR block: 22µM*; LmPK inh: 4%; RE007 growth inh: 5%; Giardia FBPA inh: -26%; Tb PYK inh: 4%

Results for CC1(C)CC(=O)C2=C(C1)OC1=C(C(=O)CC(C)(C)C1)C2c1ccc(O)cc1O ?
NS1 function inh: -84%; Sm TGR block: 22µM*; LmPK inh: 4%; RE007 growth inh: inconclusive; Giardia FBPA inh: -11%; Tb PYK inh: 40µM*

What do the screens show for `O=[N+]([O-])c1ccc(S(=O)(=O)c2ccccc2)nc1`?
NS1 function inh: -98%; Sm TGR block: 0.32µM*; LmPK inh: 5%; Giardia FBPA inh: -15%; Tb PYK inh: -15%

What do the screens show for `O=C(c1ccccc1)C(CN1CCCC1)c1ccccc1` (stereo not given)?
NS1 function inh: -28%; Sm TGR block: 45µM*; LmPK inh: 2%; RE007 growth inh: inconclusive; Giardia FBPA inh: -7%; Tb PYK inh: -15%

What do the screens show for `NC(=O)[C@@H]1CCNc2c(I)cc([N+](=O)[O-])cc2C(=O)N[C@@H](CO)C(=O)N[C@@H](Cc2ccc(O)cc2)C(=O)N1`?
NS1 function inh: 11µM*; Sm TGR block: inconclusive; LmPK inh: 4%; Giardia FBPA inh: -12%

Results for O=[N+]([O-])c1ccccc1S(=O)(=O)N1CCN(Cc2ccccc2)CC1 ?
NS1 function inh: -8%; Sm TGR block: 1%; LmPK inh: 5%; RE007 growth inh: -2%; Giardia FBPA inh: -30%; Tb PYK inh: -1%

How did CCCSCCCNC(=O)CN1C(=O)CCn2nc(-c3cn(C)c4ccccc34)cc21 do in these assays?
Sm TGR block: 3%; Tb PYK inh: -2%

What do the screens show for `COc1ccc(OC)c(NC(=O)c2c(NCc3ccc(C)o3)sc3c2CCC(C)C3)c1` (stereo not given)?
Sm TGR block: 40µM*; Tb PYK inh: inconclusive

What do the screens show for `COc1ccc(/C=N/Nc2nnc(C)n2N)cc1OC`?
Sm TGR block: -4%; LmPK inh: -1%; RE007 growth inh: -22%; Giardia FBPA inh: 22µM*; Tb PYK inh: 1%

How did COc1ccc(-c2nnc(SCC(=O)Nc3cc(OC)ccc3OC)nc2-c2ccc(OC)cc2)cc1 do in these assays?
Sm TGR block: -4%; Tb PYK inh: 0%

Results for CCOc1ccc(CNC(=O)c2ccc3c(c2)nc2n3CCCCC2)cc1 ?
Sm TGR block: -1%; Tb PYK inh: -14%

What do the screens show for `COc1ccc(N=Cc2ccc(CNS(=O)(=O)c3ccc(Cl)cc3)o2)cc1`?
NS1 function inh: -4%; Sm TGR block: 0%; LmPK inh: 2%; RE007 growth inh: -15%; Giardia FBPA inh: -8%; Tb PYK inh: 1%

What do the screens show for `N/C(=N/OC(=O)c1ccccc1Cl)c1nonc1N`?
Sm TGR block: 12%; LmPK inh: 1%[11.5 µM]; RE007 growth inh: 28µM*; Giardia FBPA inh: -6%; Tb PYK inh: inconclusive

How did COc1ccc(NC(=O)c2ccc(-c3ccc(C)c4ccccc34)o2)cc1 do in these assays?
NS1 function inh: -20%; Sm TGR block: 45µM*; LmPK inh: -4%; RE007 growth inh: -7%; Giardia FBPA inh: -23%; Tb PYK inh: -10%

Results for CCOC(=O)c1ccc(NC(=O)Cn2nc(C)c3ccccc3c2=O)cc1 ?
NS1 function inh: -7%; Sm TGR block: 0%; LmPK inh: 9%; RE007 growth inh: 24%; Giardia FBPA inh: 2%; Tb PYK inh: -3%

How did CC(C)N(Cc1cn(C)nc1-c1cccc(Cl)c1)CC1CCC(=O)N1 (stereo not given) do in these assays?
NS1 function inh: -1%; Sm TGR block: 31%; LmPK inh: 0%; RE007 growth inh: 17%; Giardia FBPA inh: 2%; Tb PYK inh: 4%

What do the screens show for `COc1ccc(NC(=O)CSc2nnc(-c3ccccc3Cl)n2Cc2ccco2)c(OC)c1`?
NS1 function inh: -22%; Sm TGR block: 35µM*; LmPK inh: 7%; RE007 growth inh: 18%; Giardia FBPA inh: 14%; Tb PYK inh: 0%

Results for CCC(=O)Nc1ccc(SC#N)cc1C ?
NS1 function inh: -3%; Sm TGR block: 10%; LmPK inh: -9%; RE007 growth inh: 4%; Giardia FBPA inh: 0%; Tb PYK inh: -1%

Results for CCOC(=O)c1ccc(N2C(=O)CC(N3CCC(O)(c4ccc(Cl)cc4)CC3)C2=O)cc1 (stereo not given) ?
NS1 function inh: -41%; Sm TGR block: 22µM*; LmPK inh: 0%; RE007 growth inh: inconclusive; Giardia FBPA inh: 4%; Tb PYK inh: -2%

Results for C#Cc1ccc([C@H]2C=C(C(=O)O)O[C@@H](OCc3ccc(CO)cc3)C2)cc1 ?
NS1 function inh: 5%; Sm TGR block: 35µM*; LmPK inh: 8%; RE007 growth inh: 1%; Giardia FBPA inh: 9%; Tb PYK inh: -5%

How did CC[C@H](C)[C@H](NC(=O)[C@H](Cc1ccc(O)cc1)NC(=O)[C@@H]1CCCN1C(=O)[C@@H](NC(=O)[C@@H](N)CCCCN)[C@@H](C)CC)C(=O)N[C@@H](CC(C)C)C(=O)O do in these assays?
Giardia FBPA inh: 2%

Results for O=C(CN(Cc1ccco1)C(=O)c1ccc([N+](=O)[O-])cc1)Nc1ccccc1C(F)(F)F ?
Sm TGR block: 20µM*; RE007 growth inh: 4%; Tb PYK inh: -8%

How did Cc1cc(C(=O)COC(=O)c2cc(Cl)c(O)c(Cl)c2)c(C)n1C do in these assays?
Sm TGR block: 50µM*; RE007 growth inh: -10%; Tb PYK inh: 3%

Results for CCN(C(=O)CCS(=O)(=O)c1cccc2nonc12)c1ccc(C)c(C)c1 ?
NS1 function inh: 3%; Sm TGR block: 40µM*; LmPK inh: 4%; RE007 growth inh: 18%; Giardia FBPA inh: 3%; Tb PYK inh: -8%

Results for CC(C)N1CCc2c(sc(NC(=O)c3ccco3)c2C(N)=O)C1 ?
NS1 function inh: 26%; Sm TGR block: 50µM*; LmPK inh: 1%; RE007 growth inh: -9%; Giardia FBPA inh: -27%; Tb PYK inh: -1%
